From PubChem BioAssay
BJeLR viab HTS: BJeLR cell viability loss, primary screen, luminescence, CellTiterGlo ATP; BJeLR fibroblasts viability, 48 h; HRASV12, hTERT and SV40 LT/ST transformed; hit rate 0.64% among 30,000; viability loss activity score, % (concentration not given with the values); AID 2275, 2010; in the data active = viability loss activity score above about 50%;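 also: higher score means fewer live cells and less ATP luminescence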
A1 inh: inducers of caspase activity in MEF A1-2A-BIM cells, primary screen, A1 inhibitor project, cell-based, CaspaseGlo luminescence; caspase-Glo luminescence, 3 h; percent of clofoctol signal, DMSO as zero; caspase activation, % (no concentration beside the values); hit rate 0.51% among 21,000;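 active = most replicate scores above 10, or exactly half above 10 with mean activity above 10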;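 also: effector caspase 3 and 7 activity cleaving a DEVD luciferin substrate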
Of the large screens only hits and unclear results are named; the others gave an inactive call. The list is not random: actives were taken first. Their share in the collection is about 0.9%.

CO[C@@H]1[C@H](O)[C@@H](O[C@@H]2C[C@H]3CC[C@@H]4C(CC[C@]5(C)[C@@H](C6=CC(=O)OC6)CC[C@]45O)[C@@]3(C)[C@H](O)C2)O[C@H](C)[C@@H]1O[C@@H]1O[C@H](CO)[C@@H](O)[C@H](O)[C@H]1O (stereo partly specified)	BJeLR viab HTS 111
N#C[C@@H](OC1OC(COC2OCC(O)C(O)C2O)C(O)C(O)C1O)c1ccccc1 (stereo partly specified)	none
COC[C@H]([C@@H](O)[C@@H](O)C(=O)NCC[C@@H](C)c1nc(/C=C/C[C@H]2OC3(C[C@H](O)[C@H]2C)OC([C@@H](C[C@@H](O)[C@@H](C)[C@@H](O)[C@@H](C)/C=C(C)/C(C)=C/C=C/C(C)=C\C#N)OC)[C@@H](OP(=O)(O)O)C3(C)C)co1)N(C)C (stereo partly specified)	BJeLR viab HTS 69
CC(C)C12CN3CCN(CC(C3)/C1=N/N)C2	none
NCC(CS(=O)(=O)O)c1ccc(Cl)cc1 (stereo unspecified)	none
CCN1C[C@]2(C)CC[C@H](O)[C@@]34C2[C@H](OC)C([C@@H]13)[C@@]1(O)C[C@H](OC)[C@H]2C[C@@H]4[C@@H]1[C@H]2O	none
O=c1c2ccccc2[se]n1-c1ccccc1	none
CCCCSP(=O)(SCCCC)SCCCC	none
C[C@H]1O[C@@H](O[C@H]2[C@@H](O)C[C@H](O[C@H]3[C@@H](O)C[C@H](O[C@H]4CC[C@]5(C)C6CC[C@]7(C)[C@@H](C8=CC(=O)OC8)CC[C@]7(O)C6CC[C@@H]5C4)O[C@@H]3C)O[C@@H]2C)C[C@H](O)[C@@H]1O (stereo partly specified)	BJeLR viab HTS 113
CC(=O)O[C@H]1C[C@H](O[C@H]2[C@@H](O)C[C@H](O[C@H]3[C@@H](O)C[C@H](O[C@H]4CC[C@@]5(C)C(CCC6C5C[C@@H](O)[C@]5(C)[C@@H](C7=CC(=O)OC7)CC[C@]65O)C4)O[C@@H]3C)O[C@@H]2C)O[C@H](C)[C@H]1O[C@@H]1O[C@H](CO)[C@@H](O)[C@H](O)[C@H]1O (stereo partly specified)	BJeLR viab HTS 109
OC[C@H]1O[C@@H](n2cnc3cc(Cl)c(Cl)cc32)C(O)[C@H]1O (stereo partly specified)	none
CCCC(=O)O[C@@H]1[C@@H](C)[C@@]2(O)[C@@H](C=C(CO)C[C@]3(O)C(=O)C(C)=C[C@@H]23)[C@@H]2C(C)(C)[C@]12OC(=O)CCC	none
CC(C)c1cc2c(cc1O)[C@@]1(C)C[C@@H](O)CC(C)(C)C1CC2 (stereo partly specified)	none
C[C@]12CC[C@H](O)C[C@H]1CC[C@@H]1[C@@H]2CC[C@]2(C)[C@@H](C3=CC(=O)OC3)CC[C@]12O	BJeLR viab HTS 91
O=C(Nc1ccc2c(C(F)(F)F)cc(=O)oc2c1)c1cc(Cl)cc(Cl)c1	none
CC(=O)[C@H]1CC[C@H]2[C@@H]3CC[C@H]4C[C@H](O)CC[C@]4(C)[C@H]3CC[C@]12C	none
CC1(C)CC(=O)C2=C(C1)OC(N)=C(C(=O)OC(C)(C)C)C21C(=O)Nc2ccccc21 (stereo unspecified)	none
CC(=O)O[C@H]1CC[C@]2(C=O)[C@H]3CC[C@]4(C)[C@@H](C5=CC(=O)OC5)CC[C@]4(O)[C@@H]3CC[C@]2(O)C1	BJeLR viab HTS 111
C[C@]12C=CC(=O)C=C1CC[C@@H]1C2CC[C@]2(C)C(=O)CCC12 (stereo partly specified)	none
CCC(C)[C@H]1C(=O)O[C@H](C(C)C)C(=O)N(C)[C@@H](C(C)CC)C(=O)O[C@H](C(C)C)C(=O)N(C)[C@@H](C(C)CC)C(=O)O[C@H](C(C)C)C(=O)N1C (stereo partly specified)	BJeLR viab HTS 91, A1 inh 86
C[C@@H]1C(=O)O[C@H]2[C@H]1CC[C@@]1(C)C=CC(=O)[C@@]3(C)O[C@@]213	none
C=C1CC[C@]2(O)[C@]3(C)C[C@@]4(O)O[C@@]2([C@@H]1O)[C@]1(O)[C@@]3(O)[C@H]([C@H](OO)c2ccc[nH]2)[C@](C)(C(C)C)[C@@]14C	none
C[C@@H]1O[C@@H](O[C@H]2C[C@@H](O)[C@]3(CO)[C@H]4[C@H](O)C[C@]5(C)[C@@H](C6=CC(=O)OC6)CC[C@]5(O)[C@@H]4CC[C@]3(O)C2)[C@H](O)[C@H](O)[C@H]1O	BJeLR viab HTS 104
COc1cc2c(c(OC)c1OC)-c1cc3c(cc1[C@H](OC(C)=O)[C@H]1COC(=O)[C@@H]1C2)OCO3	BJeLR viab HTS 60
Cc1cccc(C)c1NC1=NCCS1	none
COc1cc2c(cc1O)CCNC2C (stereo unspecified)	none
COC1CC(OC2CCC3(C)C(CCC4(O)C3CC(OC(=O)c3ccccc3)C3(C)C(O)(C(C)=O)CCC43O)C2)OC(C)C1OC1CC(OC)C(OC2OC(C)C(O)C(OC)C2O)C(C)O1 (stereo unspecified)	none
COC1CC(OC2C(C)OC(OC3C(C)OC(OC4C(C)OC(O[C@H]5CC[C@@]6(C)C(=CC[C@]7(O)C6CC(OC(=O)c6ccccc6)[C@@]6(C)[C@]7(O)CC[C@@]6(O)C(C)=O)C5)CC4OC)CC3OC)CC2OC)OC(C)C1O (stereo partly specified)	BJeLR viab HTS 75
CC(=O)OCC(=O)[C@H]1CC[C@H]2[C@@H]3CC[C@H]4C[C@H](O)CC[C@]4(C)[C@H]3C(=O)C[C@]12C	none
COC[C@H]1OC(=O)c2coc3c2[C@@]1(C)C1=C(C3=O)C2CCC(=O)[C@@]2(C)C[C@H]1OC(C)=O (stereo partly specified)	A1 inh 52
CCc1nc2ccccc2c(=O)n1-c1ccc(OC)cc1	none
CC(C)(C)c1cc(C=C(C#N)C#N)cc(C(C)(C)C)c1O	BJeLR viab HTS 71
CCOc1cc(CN2CCN(C(=O)COc3ccc(C)cc3)CC2)ccc1OC	none
O=C(CCN1CCOCC1)NC=Nc1cccnc1	none
CC(C)C/C(=N\O)c1cn(C)c2ccccc12	none (no result: A1 inh)
C[C@@H]1O[C@@H](OC2CCC3(C)C4CCC5(C)C(C6=CC(=O)OC6)CCC5(O)C4CC[C@H]3C2)[C@H](O)[C@H](O)[C@H]1O (stereo partly specified)	BJeLR viab HTS 101
CC(=O)OC1CCC2(C)C(CC[C@@H]3[C@@H]2CCC2(C)C(C4=CC(=O)OC4)CCC32O)C1 (stereo partly specified)	BJeLR viab HTS 89
COc1ccc(-n2c(C)nc3ccccc3c2=O)cc1	none
CCOc1ccc(C(Nc2ccccc2)P2(=S)OCCCO2)cc1 (stereo unspecified)	none (no result: A1 inh)
CC1(C)C(=O)C=C[C@@]2(C)C1C[C@@H](O)[C@]1(C)C2CC[C@@]2(C)[C@H](c3ccoc3)OC(=O)[C@H]3O[C@]321 (stereo partly specified)	none
CCc1ccc(CN2CCN(Cc3cccc(OC)c3)CC2)cc1	none
COC1CC(O[C@H]2CC[C@@]3(C)C(CCC4C3CC[C@]3(C)C(C5=CC(=O)OC5)CCC43O)C2)OC(C)C1OC1OC(COC2OC(CO)C(O)C(O)C2O)C(O)C(O)C1O (stereo partly specified)	BJeLR viab HTS 94
C[C@]12CC[C@H](O)C[C@H]1CC[C@@H]1[C@@H]2C[C@@H](O)[C@]2(C)[C@@H](C3=CC(=O)OC3)CC[C@]12O	BJeLR viab HTS 83
O=C1CCCN1CC#CCN1CCCC1	none
